# Measured values as given in PubChem BioAssay.
# Activity calls are given as the source filed them. Unless noted, the rule behind the calls is not given here.
# Tests used:
# [1] = anti-His antibody binders, primary screen, artefact control for SMM control protein annotation, biochemical, small-molecule microarray, 635 nm fluorescence (AID 1128); settings: anti-His Alexa647 antibody binding, higher = more signal;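 note: score merges feature fluorescence with signal-to-noise for each printed compound spot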
# [2] = system: Human papillomavirus type 1a E7 protein (residues 1-88); experiment: HPV1a E7 small-molecule binders, primary screen, biochemical, small-molecule microarray, residues 1-88, 635 nm (AID 1129); settings: small-molecule microarray binding, fluorescence 635 nm; higher = more signal
# [3] = biological target: Focal adhesion kinase 1 (Homo sapiens) (UniProt Q05397); experiment: small-molecule microarray binders of FAK, primary screen, biochemical, 635/667 nm fluorescence, BSA, DTT (AID 1130); settings: PTK2 binding, 635 nm fluorescence, higher = more signal;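 note: composite of spot emission at 667 nm and signal to noise over triplicate slides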
# Sequence of Focal adhesion kinase 1 (Homo sapiens) (Q05397 whole entry, looked up): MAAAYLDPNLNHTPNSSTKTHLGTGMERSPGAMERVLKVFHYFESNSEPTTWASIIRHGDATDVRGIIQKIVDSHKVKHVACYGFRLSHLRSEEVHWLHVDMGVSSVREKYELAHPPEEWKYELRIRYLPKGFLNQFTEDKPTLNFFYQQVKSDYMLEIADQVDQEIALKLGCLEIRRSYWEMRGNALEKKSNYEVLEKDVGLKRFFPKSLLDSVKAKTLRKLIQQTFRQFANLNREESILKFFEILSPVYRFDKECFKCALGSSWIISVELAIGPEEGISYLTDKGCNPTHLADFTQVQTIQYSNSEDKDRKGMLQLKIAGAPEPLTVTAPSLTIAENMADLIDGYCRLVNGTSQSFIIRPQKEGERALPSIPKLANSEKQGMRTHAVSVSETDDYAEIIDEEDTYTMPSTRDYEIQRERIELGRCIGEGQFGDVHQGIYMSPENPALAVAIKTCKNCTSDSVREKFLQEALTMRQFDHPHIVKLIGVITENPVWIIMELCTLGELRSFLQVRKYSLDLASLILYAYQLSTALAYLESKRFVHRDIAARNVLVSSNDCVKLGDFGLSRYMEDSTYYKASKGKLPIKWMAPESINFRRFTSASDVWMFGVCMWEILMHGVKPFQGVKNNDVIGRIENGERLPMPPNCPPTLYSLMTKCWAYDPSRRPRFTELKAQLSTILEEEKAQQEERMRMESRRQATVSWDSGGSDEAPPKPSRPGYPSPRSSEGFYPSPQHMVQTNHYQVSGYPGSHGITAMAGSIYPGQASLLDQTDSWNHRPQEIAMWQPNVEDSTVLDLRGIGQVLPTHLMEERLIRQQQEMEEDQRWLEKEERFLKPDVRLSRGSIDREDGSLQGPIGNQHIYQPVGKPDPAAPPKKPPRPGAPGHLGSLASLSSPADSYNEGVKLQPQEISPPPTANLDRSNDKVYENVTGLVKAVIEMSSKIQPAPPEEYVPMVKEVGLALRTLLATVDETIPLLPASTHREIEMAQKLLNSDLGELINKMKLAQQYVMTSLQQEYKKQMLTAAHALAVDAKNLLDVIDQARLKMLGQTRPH
# [4] = system: Fibrinogen (Alexa647-labelled); experiment: fibrinogen binders on compound microarrays, profiling panel, artefact control for SMM control-protein annotation, biochemical, small-molecule microarray, 635/667 nm fluorescence (AID 1131); settings: fibrinogen-A647 binding fluorescence, higher = more signal;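 note: z-score merges 667 nm fluorescence with per-spot signal-to-noise over triplicate slides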
# [5] = biological target: Follistatin (Homo sapiens) (UniProt P19883); experiment: follistatin binders on small-molecule microarrays, primary screen, biochemical, small-molecule microarray, 635/667 nm fluorescence (AID 1132); settings: FST binding, 635 nm fluorescence, higher = more signal
# Sequence of Follistatin (Homo sapiens) (P19883 whole entry, looked up): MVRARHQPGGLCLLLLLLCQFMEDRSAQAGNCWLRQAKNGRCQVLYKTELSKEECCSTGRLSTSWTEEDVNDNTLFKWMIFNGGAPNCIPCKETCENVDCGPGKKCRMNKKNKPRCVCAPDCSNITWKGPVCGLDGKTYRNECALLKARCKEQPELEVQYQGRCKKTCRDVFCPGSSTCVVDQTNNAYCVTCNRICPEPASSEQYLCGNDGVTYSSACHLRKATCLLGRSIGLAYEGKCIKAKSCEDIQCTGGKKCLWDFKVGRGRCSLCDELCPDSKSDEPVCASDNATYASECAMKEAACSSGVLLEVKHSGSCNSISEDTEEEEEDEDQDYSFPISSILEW
# [6] = biological target: Fibroblast growth factor 2 (Homo sapiens) (UniProt P09038); experiment: FGF2 binders on small-molecule microarrays, primary screen, biochemical, small-molecule microarray, 635/667 nm fluorescence (AID 1133); settings: small-molecule microarray binding, FGF2, fluorescence 635/667; higher = more signal
# Sequence of Fibroblast growth factor 2 (Homo sapiens) (P09038 whole entry, looked up): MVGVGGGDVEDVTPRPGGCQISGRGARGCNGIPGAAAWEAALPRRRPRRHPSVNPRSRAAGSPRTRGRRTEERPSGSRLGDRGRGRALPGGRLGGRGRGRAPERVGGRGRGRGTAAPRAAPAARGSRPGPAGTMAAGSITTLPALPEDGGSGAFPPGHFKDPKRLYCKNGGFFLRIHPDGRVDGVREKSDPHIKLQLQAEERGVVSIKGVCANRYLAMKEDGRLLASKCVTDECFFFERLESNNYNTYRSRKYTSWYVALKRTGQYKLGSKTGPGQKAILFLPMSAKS
# [7] = mitochondrial membrane potential change in A549 cells, profiling panel, cell-based, JC-1 fluorescence, basal, 24 h, 100 nL (AID 1138); settings: higher = more signal;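 note: A549 lung adenocarcinoma cells under basal conditions with no added stimulus; test concentration not given here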
# Lefty1 = Lefty1 binders on small-molecule microarrays, primary screen, biochemical, small-molecule microarray, 635/667 nm fluorescence (AID 1139); settings: small-molecule microarray binding, fluorescence 635/667; higher = more signal
# [8] = system: wheat germ agglutinin (Triticum aestivum), Alexa647-labelled; experiment: wheat germ agglutinin binders on compound microarrays, profiling panel, artefact control for SMM control-protein annotation, biochemical, small-molecule microarray, 635/667 nm fluorescence (AID 1140); settings: WGA-A647 binding, 635 nm fluorescence, higher = more signal;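 note: score merges 667 nm feature emission with signal to noise over triplicate slides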
# [9] = biological target: Luciferin 4-monooxygenase (Photinus pyralis) (UniProt P08659); experiment: firefly luciferase enzyme inhibitors, primary screen, biochemical, luminescence, purified enzyme, 2006 set (AID 1141); settings: SteadyGlo luminescence, 30 min, higher = more signal, called active from +8 up or from −8 down;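 note: cell-free assay with purified firefly luciferase at 100 ng per well in PBS; test concentration not given here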
# Sequence of Luciferin 4-monooxygenase (Photinus pyralis) (P08659 whole entry, looked up): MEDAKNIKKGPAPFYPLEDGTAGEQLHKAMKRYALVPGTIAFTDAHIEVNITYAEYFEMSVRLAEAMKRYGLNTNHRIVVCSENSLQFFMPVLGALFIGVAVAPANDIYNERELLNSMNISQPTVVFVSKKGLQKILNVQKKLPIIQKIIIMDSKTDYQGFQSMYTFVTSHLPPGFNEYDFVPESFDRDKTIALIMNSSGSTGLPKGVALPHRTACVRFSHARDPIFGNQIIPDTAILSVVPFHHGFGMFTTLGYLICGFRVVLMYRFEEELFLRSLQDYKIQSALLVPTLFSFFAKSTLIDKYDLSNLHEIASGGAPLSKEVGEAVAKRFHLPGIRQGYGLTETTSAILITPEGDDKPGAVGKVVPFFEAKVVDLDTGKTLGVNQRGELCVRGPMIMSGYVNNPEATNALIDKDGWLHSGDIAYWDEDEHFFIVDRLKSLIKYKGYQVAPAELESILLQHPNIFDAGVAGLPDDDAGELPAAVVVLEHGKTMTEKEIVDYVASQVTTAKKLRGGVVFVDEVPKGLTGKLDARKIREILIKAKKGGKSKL
# [10] = system: Wnt5a (protein binding on small-molecule microarray); experiment: Wnt5a binders on small-molecule microarray, primary screen, biophysical, 635/667 nm fluorescence (AID 1142); settings: 635 nm fluorescence, higher = more signal;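 note: fluorescence read at 667 nm with signal to noise per printed feature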
# [11] = cell viability in Huh7 cells, primary screen, cytotoxicity control for HCV replication inhibitor project, CellTiter-Glo luminescence, basal, 48 h (AID 1143); settings: Huh7 HCV replicon, higher = more signal, called active from +8 up or from −8 down;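 note: Huh7 hepatoma cells carrying a hepatitis C replication reporter with no stimulus; test concentration not given here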
# [12] = P. aeruginosa biofilm formation inhibitors, primary screen, PAO1 strain, BacTiter-Glo luminescence, LB-PBS (AID 1144); settings: 12 h, higher = more signal
# [13] = CREB reporter modulators without forskolin, primary screen, cell-based, PC12, CRE-LacZ reporter, unstimulated (AID 1145); settings: no forskolin, luminescence, 4.5 h, higher = more signal, called active from +8 up or from −8 down
# [14] = CREB reporter modulators under forskolin, primary screen, cell-based, PC12, CRE-LacZ reporter, forskolin-stimulated (AID 1146); settings: luminescence, 4.5 h, higher = more signal, called active from +8 up or from −8 down;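 note: PC12 cells with 6xCRE LacZ reporter stimulated by forskolin 10 µM; beta-galactosidase reporter signal reflecting CREB driven transcription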
# [15] = biological target: Streptavidin (Streptomyces avidinii) (UniProt P22629); experiment: streptavidin binders on small-molecule microarray, primary screen, artefact control for SMM compound annotation, biophysical, 635/667 nm fluorescence (AID 1147); settings: streptavidin binding, higher = more signal;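 note: signal reflects streptavidin binding to arrayed compounds as a control protein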
# Sequence of Streptavidin (Streptomyces avidinii) (P22629 whole entry, looked up): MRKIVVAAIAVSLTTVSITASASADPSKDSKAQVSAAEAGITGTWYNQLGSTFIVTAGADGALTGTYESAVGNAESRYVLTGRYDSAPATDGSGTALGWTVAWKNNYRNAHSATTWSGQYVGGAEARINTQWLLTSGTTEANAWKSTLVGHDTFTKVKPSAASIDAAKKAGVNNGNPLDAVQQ
# [16] = small-molecule binders of probe aInhba, primary screen, biochemical, small-molecule microarray, 635/667 nm fluorescence (AID 1148); settings: higher = more signal;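 note: score merges 667nm spot fluorescence with signal-to-noise for antibody binding to printed compounds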
# Torsin-1A (Homo sapiens) [17] = biological target: Torsin-1A (Homo sapiens) (UniProt O14656); experiment: torsin A binders from cell lysate, primary screen, small-molecule microarray, wild-type, 635/667 nm (AID 1149); settings: COS7 hTOR1A-WT lysate, 635 nm fluorescence, higher = more signal
# Sequence of Torsin-1A (Homo sapiens) (O14656 whole entry, looked up): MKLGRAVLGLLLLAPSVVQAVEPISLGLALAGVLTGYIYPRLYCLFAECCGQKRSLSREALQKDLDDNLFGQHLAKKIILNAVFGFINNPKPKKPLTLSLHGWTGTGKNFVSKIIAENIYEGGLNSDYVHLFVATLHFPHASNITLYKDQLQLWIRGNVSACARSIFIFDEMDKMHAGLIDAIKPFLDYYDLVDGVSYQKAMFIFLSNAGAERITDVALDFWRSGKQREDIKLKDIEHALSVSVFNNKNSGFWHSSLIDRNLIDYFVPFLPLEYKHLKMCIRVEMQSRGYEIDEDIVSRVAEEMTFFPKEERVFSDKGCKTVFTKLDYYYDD
# Torsin-1A (Homo sapiens) [18] = biological target: Torsin-1A (Homo sapiens) (UniProt O14656); experiment: small-molecule binders of mutant TOR1A in lysate, primary screen, cell lysate, small-molecule microarray, COS7 lysate, 635/667 nm fluorescence (AID 1150); settings: COS7 hTOR1A mutant lysate, 635 nm fluorescence, higher = more signal;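 note: score pools 667 nm emission and signal to noise measuring lysate protein binding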
# [19] = system: Sonic hedgehog protein (Shh); experiment: small-molecule binders of Shh protein, primary screen, biochemical, small-molecule microarray, 635/667 nm fluorescence (AID 1151); settings: small-molecule microarray binding, 635 nm fluorescence; higher = more signal;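 note: Shh protein binding to compounds spotted on small-molecule microarray slides; score combines spot fluorescence intensity with signal-to-noise across triplicate slides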
Structure (SMILES),composite z-score [1],composite z-score [2],composite z-score [3],composite z-score [4],composite z-score [5],composite z-score [6],z-score [7],composite z-score (Lefty1),composite z-score [8],z-score [9],composite z-score [10],z-score [11],z-score [12],z-score [13],z-score [14],composite z-score [15],composite z-score [16],composite z-score (Torsin-1A (Homo sapiens) [17]),composite z-score (Torsin-1A (Homo sapiens) [18]),composite z-score [19]
O=C1NC(=O)C2C1C=CC(C(O)CCc1ccccc1)N2Nc1ccc(Cl)cc1Cl (stereo not given),0.371,1.18,1.11,0.363,0.0611,-0.83,-0.267,-0.556,1.07,0.369 (inactive),0.564,-0.149 (inactive),0.0136 (inactive),0.243 (inactive),0.0662 (inactive),0.209,-0.0581,0.689,1.36,-0.625
COC(=O)[C@@]1(Cc2ccccc2)[C@H]2c3cc(C(=O)N(C)C)n(CCc4ccc(O)c(OC)c4)c3C[C@H]2CN1C(=O)c1ccccc1,0.964,0.88,0.0098,0.814,0.168,0.273,0.153,0.0511,0.0048,0.554 (inactive),1.01,0.394 (inactive),0.333 (inactive),0.201 (inactive),0.334 (inactive),0.545,1.07,0.0405,0.212,-0.0598
NC(=O)N1C(=O)C2C(C1=O)C1C=C(CCCO)C2C(c2cccs2)N1Cc1cccc(OC(F)(F)F)c1 (stereo not given),2.83,0.416,0.192,0.692,0.82,-0.0701,0.928,0.672,0.438,-0.929 (inactive),-0.0995,-2.32 (inactive),0.818 (inactive),0.0704 (inactive),-0.461 (inactive),0.035,-0.114,0.726,0.981,1.4
[N-]=[N+]=NCc1ccccc1[C@@H]1OC(c2ccc(OCCCO)cc2)=N[C@]1(CCS(=O)(=O)c1ccccc1)C(=O)NCC(O)CO (stereo not given in full),2.39,1.28,0.546,1.03,1.29,1.05,-0.145,0.171,1.16,-1.93 (inactive),0.541,-0.866 (inactive),-0.701 (inactive),1.71 (inactive),-1.17 (inactive),0.962,0.0073,1.05,1.36,0.0169
COc1cc(OC)c(C(O)C2C=CC3C(=O)N(c4ccccc4)C(=O)C3N2Nc2ccccc2)cc1Br (stereo not given),1.95,1.18,0.531,0.454,0.461,-0.179,-0.267,0.387,0.126,-0.229 (inactive),-0.0276,-1.12 (inactive),-0.415 (inactive),0.0501 (inactive),-0.434 (inactive),1.24,0.0155,-0.162,0.282,-0.381
NC(=O)NCC#Cc1ccc2c(c1)[C@]1(C(=O)N2)[C@H](C(=O)NC[C@H](O)c2ccccc2)[C@H]2C(=O)O[C@H](c3ccccc3)[C@H](c3ccccc3)N2[C@@H]1c1ccc(OCCO)cc1,-0.0888,1.05,-0.0193,0.829,1.29,0.177,-0.303,-0.0126,0.915,-1.9 (inactive),0.496,0.546 (inactive),-0.223 (inactive),-0.698 (inactive),-0.535 (inactive),0.661,0.185,-0.0075,-0.002,0.728
CC(C)(C)OC(=O)CC[C@@]1(C(=O)NCc2ccccc2)N=C(c2ccc(OCCCO)cc2)O[C@@H]1c1ccccc1N=[N+]=[N-],1.63,1.25,1.22,0.951,1.39,1.58,-1.16,0.432,1.07,-11 (active),0.717,-2.53 (inactive),0.014 (inactive),1.73 (inactive),-0.947 (inactive),1.8,0.0839,-0.183,1.33,0.101
COCCOC(=O)N1C(=O)[C@@]2(c3cc(C#CCNC(N)=O)ccc31)[C@H](C(=O)N1CCc3cc(OC)c(OC)cc3C1)[C@H]1C(=O)O[C@H](c3ccccc3)[C@H](c3ccccc3)N1[C@@H]2c1ccccc1OCCO,1.16,0.778,0.378,0.757,1.2,1.48,-1.12,0.716,0.524,-0.709 (inactive),0.358,-2.32 (inactive),-0.772 (inactive),0.0776 (inactive),-0.979 (inactive),0.639,0.0301,0.969,0.498,1.81
CC1CC/C=C\[C@H]2OC34C=CCN(c5ccc(Cl)cc5)C(=O)[C@H]3N(CCCCCO)C(=O)[C@]4(C)C2C(=O)O1 (stereo not given in full),-0.463,-0.978,-0.857,-1.65,-1.58,-1.04,0.681,-0.778,-0.141,-0.535 (inactive),-0.793,0.504 (inactive),0.454 (inactive),0.329 (inactive),-0.75 (inactive),-1.18,-0.251,-2.18,-1.48,-0.449
CCOc1cc(C(O)C2C=CC3C(=O)N(C)C(=O)C3N2Nc2ccccc2)ccc1O (stereo not given),1.08,0.881,0.327,0.651,0.0506,-0.153,-0.203,-0.0696,0.974,-1.2 (inactive),0.297,0.559 (inactive),-0.947 (inactive),0.626 (inactive),-0.276 (inactive),0.702,-0.0297,0.526,0.467,-0.485
